# Compound activity as filed in PubChem.
# TRHR enhancer: TRH receptor (human) allosteric enhancement; P34981; TRHR cells, fluo-8 calcium fluorescence, EC20 TRH enhancement; enhancement, % at 2 µM; 360,000 tested, 0.66% active; AID 493056; in the data active means enhancement above about 30%; further: 0% is about no effect
# Target sequence (P34981 whole entry, looked up): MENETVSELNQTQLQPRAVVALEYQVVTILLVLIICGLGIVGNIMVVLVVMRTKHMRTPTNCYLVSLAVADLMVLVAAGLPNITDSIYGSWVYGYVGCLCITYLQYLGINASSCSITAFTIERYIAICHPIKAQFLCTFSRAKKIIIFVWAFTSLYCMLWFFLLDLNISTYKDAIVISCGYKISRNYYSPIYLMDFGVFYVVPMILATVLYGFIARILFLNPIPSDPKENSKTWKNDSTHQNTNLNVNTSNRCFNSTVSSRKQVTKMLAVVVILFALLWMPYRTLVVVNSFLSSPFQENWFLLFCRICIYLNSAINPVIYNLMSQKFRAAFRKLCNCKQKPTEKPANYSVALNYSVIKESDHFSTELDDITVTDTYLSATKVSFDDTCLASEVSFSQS
#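 Enhancer read-out: after compound pinning and an initial kinetic agonist-mode read, an EC20 of TRH (10 nM final) was injected and fluo-8 calcium signal (Ex 480/Em 530) followed at 1 s/cycle for 100 cycles in TRHR-expressing cells.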
# D1 antag: antagonists of human D1 dopamine receptor. P21728. HEK293 TREx D1 cells, calcium flux, dopamine EC80; active compounds read low. 360,000 tested, 3.2% active. activity change, negative = inhibition, % at 10 µM; in the data active means activity change below about -30%; further: on the % scale 0 is the no-effect control and ±100 the full control effect
#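 Calcium flux readout: force-coupled, inducible Hek293 Trex D1 line, cells induced overnight at 30 C with tetracycline, dye-loaded 30–90 min at RT. Antagonism scored against EC80 dopamine challenge given 180 s after compound.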
# D1 ag: activates the human D1 dopamine receptor; P21728; HEK293 T-REx D1 cells, calcium flux, agonist mode; activation, % at 2 µM; 360,000 tested, 1% active; AID 504660; further: 0% is about no effect
#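 Agonism was scored from calcium flux recorded over 180 s (1 read/s) after pintool compound addition, following a 10-cycle baseline. Cells were inducible force-coupled HEK293 TREx D1, plated overnight at 30 C and loaded with no-wash calcium dye.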
# TRHR agonist: agonists of human TRH receptor; P34981; TRHR cells, calcium flux fluo-8, FDSS agonist mode; activation, % at 2 µM; 360,000 tested, 0.18% active; AID 493084; further: 0% is about no effect
#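 In this calcium-flux screen, cells bearing human TRHR are dye-loaded with fluo-8, baselined for 10 cycles, then exposed to library compounds; positive kinetic calcium responses during the agonist phase mark hits, with TRH as control.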
# D1 potentiator: human D1 dopamine receptor positive modulation; P21728; HEK293 TREx D1 cells, calcium flux, dopamine EC20 potentiation; potentiation, % at 10 µM; 360,000 tested, 0.036% active; AID 504651; in the data active means potentiation above about 30%; further: 0% is about no effect
# Numbers without * were called inactive. Rows were chosen to be rich in hits. Some 4.7% of all compounds tested hit in one or more screens of this group. Unless noted, no stated cut-off is given here; in the data, active means activation above about 30%; inactive means the rest.
SMILES,TRHR enhancer,D1 antag,D1 ag,TRHR agonist,D1 potentiator
Cc1ccc(OCc2cc(C(=O)N3CCC(Oc4cccnc4)CC3)no2)cc1C,0,-8,14,0,-8
C=CCOc1ccccc1CNCCc1ccc(S(N)(=O)=O)cc1,5,-10,9,0,2
OC(CNCCC(c1ccccc1)c1ccccc1)COc1ccccc1 (stereo not given),7,-61*,11,1,-6
Cc1ccc(N/C(N)=N/c2nc(CSc3nnc(N)s3)cc(=O)[nH]2)cc1,3,-34*,5,0,-4
Cc1cc(C)cc(NC(=O)CCCn2c(=O)c3cccn3c3ccccc32)c1,-3,-71*,5,0,-5
CN(CC(=O)Nc1ccccc1Cl)C(=O)Cn1nnc(-c2ccc(F)cc2)n1,-4,-47*,1,0,-3
O=C(C1CCN(S(=O)(=O)c2cnc[nH]2)CC1)N1CCn2c1nc1ccccc12,-3,-16,6,0,-4
COCCNc1nc2c(S(=O)(=O)c3ccc(C)c(C)c3)nnn2c2ccc(Cl)cc12,-15,-64*,1,0,-8
CCOCCCNC(=O)C(Cc1ccccc1)NS(=O)(=O)c1ccc2c(c1)c(=O)n(C)c(=O)n2C (stereo not given),7,-2,-4,0,-1
CCOC(=O)C1CCN(C(=O)C2CCN(c3nnc(C)c4c(C)n(-c5ccccc5)nc34)CC2)CC1,2,13,3,-1,-1
CCC(=O)N1CC2(CC(c3cccc(NC(=O)COc4ccc(Cl)cc4)c3)=NO2)C[C@@H]1C(N)=O (stereo not given in full),0,-53*,3,0,6
Cc1ccc(OCCn2c(COc3ccc(Cl)cc3)nc3ccccc32)cc1,9,-18,47*,5,-6
Cc1cccc(NC(=O)CSc2nc(-c3cccs3)nc3cc(=O)[nH]n23)c1,-4,-4,2,0,2
CC(C)(C)NC(=O)NC(=O)CSc1ncccn1,-6,-35*,4,1,-8
O=[N+]([O-])c1ccc(-n2nnnc2-c2ccccc2)cc1,36*,-7,-4,0,1
Cc1ccc(Cl)cc1N1CCN(C(=O)c2sc3nc4n(c(=O)c3c2C)CCC4)CC1,1,5,-1,0,-2
O=C(NCCc1ccccc1)c1nc(-c2cccs2)no1,-4,-36*,1,-1,-2
CCOC(=O)/C(C#N)=C/c1cn(CCOc2ccccc2)c2ccccc12,-6,6,15,1,-5
O=c1c2ccccc2nc(-c2ccc(Cl)cc2)n1CCCCOc1ccc(F)cc1,3,-2,2,3,0
Cc1cc(=O)n2[nH]c(SCc3ccccc3)nc2n1,-10,4,0,0,-1
O=C(C[n+]1cc(-c2ccc(Cl)cc2)n2c1CCC2)Nc1nc(-c2ccccc2)cs1,0,-61*,3,0,-10
CCOc1ccccc1Nc1nc(-c2cccc(Cl)c2)c2c(n1)-c1ccccc1OC2,-5,0,-1,0,0
CC(c1ccccc1)N1C(=O)c2ccccc2C1(O)Cc1ccccc1 (stereo not given),-2,-74*,2,-1,-1
CS(=O)(=O)n1nc(-c2cccnc2)nc1NCc1ccccc1,1,1,-1,0,-4
Cc1ccc(S(=O)(=O)c2nnn(-c3cccc(F)c3)c2N)cc1,-3,-33*,10,0,-1
SMILES,TRHR enhancer,D1 antag,D1 ag,TRHR agonist,D1 potentiator
N#Cc1cnn2ccc(-c3ccc4c(c3)CCC4)nc12,-8,-31*,0,-1,-8
CCCCN(CC)CCCNC(=O)C1CCN(c2nc3ccc(CC)cc3s2)CC1,-6,-62*,79*,5,6
CCc1cccc(NC(=O)CCc2c(C)nc3c(-c4ccccc4)c(C)nn3c2C)c1,2,-19,1,0,-5
CSc1ncccc1C(=O)Nc1ccc(S(=O)(=O)NC2=NCCCCC2)cc1,-10,-54*,3,0,-4
CCn1cc(S(=O)(=O)c2ccc(OC)cc2)c(=O)c2cc(F)c(N3CCC(C)CC3)cc21,4,7,2,0,-1
S=C(Nc1ccc(Cl)cc1)NC1CC2CCCC(C1)N2C1CC1 (stereo not given),1,-41*,135*,0,7
